Out of some 5,500 compounds screened, about 2,000 (36%) were called active. Another 18% or so got no clear call; they are omitted. No stated cut-off is given here; in the data, active means normalized growth mostly below about 0.91 (no sharp cut-off); inconclusive means no clear call, values can overlap the other calls; inactive means mostly above about 0.92. The list shows a part of the results.
Test: chemical genetic growth profiling, strain panel (AID 1159580);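 further: tested at 20 µM; growth read once vehicle control cultures reached saturation at 30 °C; 1 = growth at the plate median or of vehicle wells; lower values mean less growth of the strain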
Settings: growth OD

Measured: normalized growth

CCC(N)C(O)c1ccc(O)c(O)c1 (configuration not stated)
inactive: S. cerevisiae deletion strains, locus YJR075W, strain HOC1, hits give low values 1.01 | S. cerevisiae deletion strains, locus YKL009W, strain mrt4, hits give low values 0.996 | S. cerevisiae deletion strains, locus YKL068W, hits give low values 0.993 | S. cerevisiae deletion strains, locus YKL085W, strain MDH1 (second series), hits give low values 0.985 | S. cerevisiae deletion strains, locus YKL085W, strain MDH1, hits give low values 0.985 | S. cerevisiae deletion strains, locus YKL160W, strain elf1, hits give low values 0.999 | S. cerevisiae deletion strains, locus YKL190W, strain CNB1, hits give low values 1.01 | S. cerevisiae deletion strains, locus YKR001C, strain vps1, hits give low values 0.99 | S. cerevisiae deletion strains, locus YKR026C, strain gcn3, hits give low values 0.973 | S. cerevisiae deletion strains, locus YKR091W, strain srl3, hits give low values 0.993 | S. cerevisiae deletion strains, locus YLL001W, strain dnm1, hits give low values 1 | S. cerevisiae deletion strains, locus YLL026W, hits give low values 0.984 | S. cerevisiae deletion strains, locus YLL041C, strain sdh2, hits give low values 1 | S. cerevisiae deletion strains, locus YLR027C, strain aat2, hits give low values 0.988 | S. cerevisiae deletion strains, locus YLR039C, strain RIC1, hits give low values 1.06 | S. cerevisiae deletion strains, locus YLR058C, strain SHM2, hits give low values 1.02 | S. cerevisiae deletion strains, locus YLR102C, strain apc9, hits give low values 0.983 | S. cerevisiae deletion strains, locus YLR113W, strain HOG1, hits give low values 0.998 | S. cerevisiae deletion strains, locus YLR221C, strain rsa3, hits give low values 1 | S. cerevisiae deletion strains, locus YLR258W, strain gsy2, hits give low values 0.993 | S. cerevisiae deletion strains, locus YLR262C, strain YPT6 (second series), hits give low values 0.996 | S. cerevisiae deletion strains, locus YLR262C, strain YPT6, hits give low values 1.05 | S. cerevisiae deletion strains, locus YLR268W, strain sec22, hits give low values 0.928 | S. cerevisiae deletion strains, locus YLR320W, strain mms22, hits give low values 0.99 | S. cerevisiae deletion strains, locus YLR330W, strain CHS5, hits give low values 1.01 | S. cerevisiae deletion strains, locus YLR342W, strain FKS1 (second series), hits give low values 0.989 | S. cerevisiae deletion strains, locus YLR342W, strain FKS1, hits give low values 0.995 | S. cerevisiae deletion strains, locus YLR357W, strain rsc2, hits give low values 0.979 | S. cerevisiae deletion strains, locus YLR370C, strain arc18, hits give low values 0.989 | S. cerevisiae deletion strains, locus YLR371W, strain rom2, hits give low values 0.977 | S. cerevisiae deletion strains, locus YLR384C, strain iki3, hits give low values 0.997 | S. cerevisiae deletion strains, locus YLR418C, strain cdc73, hits give low values 1.01 | S. cerevisiae deletion strains, locus YML016C, strain PPZ1, hits give low values 1.01 | S. cerevisiae deletion strains, locus YML032C, strain rad52, hits give low values 0.972 | S. cerevisiae deletion strains, locus YML120C, strain ndi1, hits give low values 1.01 | S. cerevisiae deletion strains, locus YML124C, strain tub3, hits give low values 0.991 | S. cerevisiae deletion strains, locus YMR058W, strain fet3, hits give low values 0.987 | S. cerevisiae deletion strains, locus YMR078C, strain ctf18, hits give low values 0.977 | S. cerevisiae deletion strains, locus YMR125W, strain sto1, hits give low values 0.964 | S. cerevisiae deletion strains, locus YMR129W, hits give low values 1 | S. cerevisiae deletion strains, locus YMR205C, strain PFK2, hits give low values 0.97 | S. cerevisiae deletion strains, locus YMR223W, strain ubp8, hits give low values 1.02 | S. cerevisiae deletion strains, locus YMR231W, strain pep5, hits give low values 0.996 | S. cerevisiae deletion strains, locus YMR263W, strain SAP30, hits give low values 1.01 | S. cerevisiae deletion strains, locus YMR307W, strain GAS1, hits give low values 1.01 | S. cerevisiae deletion strains, locus YNL067W, strain RPL9B, hits give low values 0.993 | S. cerevisiae deletion strains, locus YNL071W, strain lat1, hits give low values 0.991 | S. cerevisiae deletion strains, locus YNL128W, strain TEP1, hits give low values 1.02 | S. cerevisiae deletion strains, locus YNL153C, strain GIM3, hits give low values 0.985 | S. cerevisiae deletion strains, locus YNL183C, strain NPR1, hits give low values 0.968 | S. cerevisiae deletion strains, locus YNL209W, strain ssb2, hits give low values 1 | S. cerevisiae deletion strains, locus YNL233W, strain BNI4, hits give low values 0.992 | S. cerevisiae deletion strains, locus YNL248C, strain rpa49, hits give low values 1.01 | S. cerevisiae deletion strains, locus YNL250W, strain rad50, hits give low values 0.988 | S. cerevisiae deletion strains, locus YNL271C, strain bni1, hits give low values 0.99 | S. cerevisiae deletion strains, locus YNL298W, strain CLA4, hits give low values 0.993 | S. cerevisiae deletion strains, locus YNL307C, strain MCK1, hits give low values 1 | S. cerevisiae deletion strains, locus YNL322C, strain KRE1 (second series), hits give low values 0.985 | S. cerevisiae deletion strains, locus YNL322C, strain KRE1, hits give low values 1.01 | S. cerevisiae deletion strains, locus YNR049C, strain mso1, hits give low values 0.995 | S. cerevisiae deletion strains, locus YNR052C, strain pop2, hits give low values 0.997 | S. cerevisiae deletion strains, locus YOL006C, strain TOP1, hits give low values 1.05 | S. cerevisiae deletion strains, locus YOL012C, strain htz1 0.91 | S. cerevisiae deletion strains, locus YOL147C, strain pex11, hits give low values 0.991 | S. cerevisiae deletion strains, locus YOR001W, strain rrp6, hits give low values 1 | S. cerevisiae deletion strains, locus YOR061W, strain CKA2, hits give low values 1.02 | S. cerevisiae deletion strains, locus YOR069W, strain VPS5, hits give low values 1.01 | S. cerevisiae deletion strains, locus YOR070C, strain gyp1, hits give low values 0.991 | S. cerevisiae deletion strains, locus YOR080W, strain dia2, hits give low values 0.986 | S. cerevisiae deletion strains, locus YOR083W, strain WHI5, hits give low values 1.01 | S. cerevisiae deletion strains, locus YOR106W, strain vam3, hits give low values 0.997 | S. cerevisiae deletion strains, locus YOR136W, strain idh2, hits give low values 0.989 | S. cerevisiae deletion strains, locus YOR144C, strain elg1, hits give low values 0.986 | S. cerevisiae deletion strains, locus YOR184W, strain ser1, hits give low values 1 | S. cerevisiae deletion strains, locus YOR231W, strain MKK1, hits give low values 1.02 | S. cerevisiae deletion strains, locus YOR265W, strain rbl2, hits give low values 0.99 | S. cerevisiae deletion strains, locus YOR270C, strain vph1, hits give low values 1.02 | S. cerevisiae deletion strains, locus YOR290C, strain snf2, hits give low values 0.987 | S. cerevisiae deletion strains, locus YOR316C, strain cot1, hits give low values 0.989 | S. cerevisiae deletion strains, locus YPL051W, strain arl3, hits give low values 0.983 | S. cerevisiae deletion strains, locus YPL055C, strain LGE1, hits give low values 1.03 | S. cerevisiae deletion strains, locus YPL078C, strain atp4, hits give low values 0.996 | S. cerevisiae deletion strains, locus YPL106C, strain sse1, hits give low values 0.94 | S. cerevisiae deletion strains, locus YPL240C, strain hsp82, hits give low values 1.01 | S. cerevisiae deletion strains, locus YPL241C, strain CIN2, hits give low values 1.01 | S. cerevisiae deletion strains, locus YPL256C, strain CLN2, hits give low values 1.01 | S. cerevisiae deletion strains, locus YPR119W, strain clb2, hits give low values 0.981 | S. cerevisiae deletion strains, locus YPR141C, strain kar3, hits give low values 0.984 | S. cerevisiae deletion strains, locus YPR163C, strain tif3, hits give low values 0.996 | S. cerevisiae deletion strains, locus YPR167C, strain met16, hits give low values 0.99 | S. cerevisiae deletion strains, strain wtn01, hits give low values 0.979 | S. cerevisiae strains, strain wild type, hits give low values 1.02

From PubChem BioAssay AID1159580 (chemical genetic matrix, 2015)
